Shown are actives, neighbours in structure and some others; about 7.5% of the full set was active somewhere.
NPC1 prom act: activates the NPC1 promoter; Huh7 NPC1 promoter luciferase reporter, 24 h; AID 485313; actives 2.4% (n = 320,000); Potency, µM (doses to about 9.22 µM), inactives show top-dose activation, most hits filed as activators; note: % of control where 0% means no effect; nearly all actives have a fitted effect of over 60% in size
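Cells: Huh7 expressing luciferase under the NPC1 promoter, 1500/well. Seeded 2 h, compound added, incubated 24 h at 37 °C. Luciferase reagent, 10 min ambient, then luminescence.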
Rab9 promoter act: activators of Rab9 promoter. Huh7 Rab9 promoter-luciferase reporter, luminescence, 24 h. Potency, µM (highest dose often 9.22 µM), for inactives: at the top dose activation, negative = inhibition, actives largely listed as activators. actives 2.8% (n = 320,000). AID 485297; note: % of control where 0% means no effect; nearly all actives have a fitted effect of over 60% in size
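Promoter activation is measured as luciferase luminescence in Huh7 cells stably transfected with a Rab9 promoter–luciferase construct, following 24 h compound exposure at 37 °C and 10 min reagent incubation at ambient temperature.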
KinaseGlo FLuc: counter-screen: inhibitors of Kinase-Glo firefly luciferase. Q27757. AID 1379. Kinase-Glo luciferase, ATP luminescence, 8 min. Potency, µM (top dose mostly 38.3 µM), for the others: at the top dose activity change, negative = inhibition, actives largely listed as inhibitors. actives 0.28% (n = 200,000); note: % is set by controls: 0 for no effect and ±100 for the full control effect; nearly all actives have a fitted effect of over 60% in size
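Kinase-Glo luciferase light output from ATP and luciferin was measured with 10 uM ATP, within the enzyme's linear range. Buffer: 50 mM imidazole pH 7.2, 50 mM KCl, 7 mM MgCl2, 0.01% Tween 20, 0.05% BSA; luminescence read after 8 min at ambient temperature.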
FLuc modulator: counter-screen for miR-21 project: firefly luciferase inhibitors or activators; Potency, µM (series often up to 57.5 µM), for inactives: top-dose activity change, negative = inhibition, hits mostly inhibitors; actives 6.9% (n = 360,000); AID 588342; purified FLuc, Km substrates, luminescence inhibition; P08659;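 note: plate controls were vehicle for no effect and reference inhibitor for full effect; nearly all actives have a fitted effect of over 55% in size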
Target sequence (P08659 whole entry, looked up): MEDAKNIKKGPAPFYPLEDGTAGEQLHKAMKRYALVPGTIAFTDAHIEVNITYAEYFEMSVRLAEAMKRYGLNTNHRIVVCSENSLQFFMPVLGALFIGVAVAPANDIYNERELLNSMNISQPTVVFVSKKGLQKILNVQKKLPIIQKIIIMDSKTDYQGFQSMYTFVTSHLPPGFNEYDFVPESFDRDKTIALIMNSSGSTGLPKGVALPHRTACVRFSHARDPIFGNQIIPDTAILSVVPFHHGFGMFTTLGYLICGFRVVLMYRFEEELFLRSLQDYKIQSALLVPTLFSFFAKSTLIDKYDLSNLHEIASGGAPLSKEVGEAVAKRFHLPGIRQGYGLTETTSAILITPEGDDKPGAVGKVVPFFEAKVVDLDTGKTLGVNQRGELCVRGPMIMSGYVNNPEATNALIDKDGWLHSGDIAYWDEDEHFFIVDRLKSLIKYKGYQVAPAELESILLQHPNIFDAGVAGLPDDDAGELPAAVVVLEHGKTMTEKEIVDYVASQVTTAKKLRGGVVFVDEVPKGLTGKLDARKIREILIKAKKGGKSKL
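Biochemical qHTS of compounds, final roughly 60 µM downward over six points, against 10 nM purified firefly luciferase using Km concentrations of substrates (10 uM D-luciferin, 10 uM ATP) in Tris acetate pH 7.5 buffer; luminescence output.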
ELG1 genotoxic: inducers of genotoxicity in HEK293T ELG1-luciferase cells. HEK293T ELG1-luciferase reporter, luminescence, 16 h. Potency, µM (titrated, usually from 46 µM), inactives show at the top dose activity change, positive = activation, usual class: activators. actives 1.3% (n = 330,000). AID 504466; note: % of control where 0% means no effect; nearly all actives have a fitted effect of over 60% in size
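Screening used a luciferase reporter fused to human ELG1 in HEK293T cells. Luminescence was read on a CCD plate imager after 16 hr exposure and 30 min ONE-Glo incubation.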
SMN2 splice enh: increases expression of the SMN2 splice variant. AID 1458. Potency, µM (doses to about 46.1 µM), for the others: at the top dose activity change, positive = activation, most hits filed as activators. HEK293 SMN2-luciferase splicing reporter, luminescence, 30-36 h. actives 2.8% (n = 210,000); note: % of control where 0% means no effect; nearly all actives have a fitted effect of over 55% in size
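HEK293 cells carry an SMN2 minigene-luciferase reporter in which exon 7 inclusion puts luciferase in frame. Cells were seeded at 2000 cells/well, attached for 10-12 hours, then exposed to compounds for 30-36 hours at 37C before ONE-Glo luminescence.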
* = called active by the depositor; ? = inconclusive; · = no result given; [ ] = remark or other dose. Calls come from the whole dose curve; as a rule, active = well fitted curve in the direction sought with a large enough effect; inconclusive = small, poorly fitted or top-dose-only effect, or another doubt; inactive = no such curve, though single readings can be large; an effect the other way counts as inactive or inconclusive. Potency is the fitted concentration of half-maximal effect.

SMILES | NPC1 prom act | Rab9 promoter act | KinaseGlo FLuc | FLuc modulator | ELG1 genotoxic | SMN2 splice enh
Cc1ccc(NC(=O)c2sc(-n3nc(C)c(Cc4ccc5c(c4)OCO5)c3C)nc2C)cc1C | · | · | · | -6% | · | ·
Clc1ccc(-c2cn3c(n2)SCC3)cc1 | 1.8µM* | 1.4µM* | -4% | 19µM* | 15% | 11µM*
COc1cc(/C=N/NC(=O)c2ccc3nc[nH]c3c2)cc(OC)c1OC | -10% | -7% | · | 12µM* | -4% | ·
CCOc1ccc(C(=O)NCCc2csc(-c3cccnc3)n2)cc1 | · | · | · | 21µM* | · | ·
COc1ccc(NC(=O)c2cc3ccccc3o/c2=N\NS(=O)(=O)c2ccc(C)cc2)cc1 | 1µM* | 0.45µM* | · | -28% | ? | ·
CSc1nc2ccc(NC(=O)c3ccccn3)cc2s1 | 0.45µM* | 0.4µM* | · | 0.43µM* | 0.092µM* | ·
Cc1ccc(NC(=O)c2cc(S(=O)(=O)N3CCCC(C)C3)cn2C)c(Br)c1 (configuration not stated) | · | · | · | -5% | · | ·
CC(=O)OC1C[C@]2(C)[C@@H](CC(O)C3[C@]4(C)CCC(O)C(C)[C@@H]4CC[C@]32C)/C1=C(/CCC=C(C)C)C(=O)O (some centres not stated) | · | · | -9% | · | · | -4%
CC(C)(CO)CNC(=O)CCc1nnc(-c2ccc(-c3ccccc3)cc2)o1 | 22% | 12% | · | 24µM* | 11% | ·
Cc1cc(C)c2c(=O)cc(C(=O)Nc3ccc(C)c(Cl)c3)oc2c1 | · | · | · | -4% | · | 7%
Cc1ccc(S(=O)(=O)N2CCCC(C(=O)Nc3ccc(C(=O)O)cc3)C2)cc1Cl (configuration not stated) | 1% | -2% | 1% | -4% | 9% | 8%
COc1cc(/C=N/NC(=O)c2cc(-c3ccccc3)n[nH]2)cc(OC)c1OC | · | · | -2% | · | · | ·
COc1cccc2c1C(=O)O/C2=C/c1ccc2c(c1)OCO2 | ? | ? | ? | 0.11µM* | ? | ?
COc1cc2oc(-c3ccc(O)cc3)cc(=O)c2c(O)c1OC | 24% | 0% | · | 19µM* | ? | ·
O=c1oc(CCO)cc2ccc(Br)cc12 | · | · | · | · | 2% | ·
Cc1ccc(-c2nn(-c3cccc(F)c3)cc2CNCc2cccnc2)o1 | -1% | 1% | 3% | 19µM* | -6% | ·
O=c1oc(-c2cc3ccccc3o2)nc2sc3c(c12)CCCC3 | ? | ? | -12% | 2.4µM* | 14% | ?
COC(=O)c1ccc(N2OC3(C)C=CC2CC3)cc1 (configuration not stated) | 30% | ? | -3% | 21µM* | ? | ?
O=C(Nc1cccc(-c2nnc(-c3ccccc3)o2)c1)c1ccco1 | -8% | -1% | -3% | 3% | 1% | -12%
CC(=C/c1ccccc1)/C=N/NC(=O)c1cnccn1 | 4µM* | ? | -23% | 4.8µM* | 8.9µM* | ?
COc1ccc(OC)c(NC(=O)c2ccc(CSc3nnc(C)s3)cc2)c1 | -2% | -1% | -1% | ? | -4% | -11%
CSc1nc2ccc(NC(=O)C3=NNC(=O)CC3)cc2s1 | 19% | 22% | -1% | ? | 10% | 19%
COc1ccc2c(c1)c1c(c(=O)n(-c3ccccc3)c(=O)n1CC(=O)Nc1ccc(F)cc1)n2C | · | · | · | 1% | · | ·
O=C(COC(=O)[C@H](Cc1c[nH]c2ccccc12)NC(=O)c1ccc(Cl)cc1)Nc1ccc2c(c1)OCO2 | -2% | 2% | 6% | 17µM* | 10% | -5%
Cc1cccc(NC(=O)CSc2nnc(-c3ccccc3C)o2)c1 | ? | 4µM* | -1% | 0% | ? | 13µM*
SMILES | NPC1 prom act | Rab9 promoter act | KinaseGlo FLuc | FLuc modulator | ELG1 genotoxic | SMN2 splice enh
COc1ccc(NC(=O)c2cc(S(=O)(=O)N(Cc3ccccc3)c3ccccc3)ccc2Cl)cn1 | 0% | -3% | -1% | -1% | 0% | -22%
COc1cccc(/C=N/NC(=O)C(=O)N/N=C/c2cccc(OC)c2O)c1O | -34% | -23% | -2% | 0% | 2% | -36%
CN(Cc1ccccc1)C(=O)Nc1ccc2c(c1)N(C)C(=O)c1ccccc1S2 | · | · | · | 1% | · | ·
Cc1nc(C)c(-c2csc(Nc3ccc(O)c(C(=O)O)c3)n2)s1 | 8% | 23% | · | 9.5µM* | -4% | ·
O=C1CCCCCN1Cc1nnc(SCc2nc3ccccc3s2)n1-c1ccccn1 | 18% | ? | -3% | 7.6µM* | ? | -32%
CCOC(=O)C1(C)C=C(Nc2cccc(C(=O)O)c2)C(=O)N1c1ccccc1 (configuration not stated) | · | · | · | 24µM* | · | 13µM*
CCN(CC)C(=O)C1=CC(c2ccc3c(c2)OCO3)=NS(=O)(=O)N1C | · | · | · | -11% | · | ·
O=C(N/N=C/c1cccs1)c1n[nH]c2c1CCC2 | ? | ? | ? | 3.4µM* | ? | 5µM*
O=C(Cn1ncc2c3ccccc3n(Cc3cccc(Cl)c3)c2c1=O)NCc1cccs1 | · | · | · | 4% | · | -3%
Cc1ccccc1/C=N\NC(=O)c1ccc(Cn2cccn2)o1 | 0% | -3% | -9% | 17µM* | -3% | -2%
O=C(/C=C/c1cn(CC(O)CN2CCCCCC2)c2ccccc12)c1ccccc1 (configuration not stated) | · | · | · | 0% | · | -1%
O=C(c1ccc2c(c1)OCO2)N1CCN(c2ccccc2)CC1 | 2% | 2% | -1% | -3% | -2% | -1%
CC(=O)n1cc(/C=N/NC(=O)c2ccccc2Cl)c2ccccc21 | 11% | 10% | · | 19µM* | 8% | ·
CN(C)c1ccc(NC(=O)Cn2c(SCc3ccc(F)cc3)nc3cccnc32)cc1 | · | · | · | -5% | · | ·
CCOC(=O)c1csc(-c2ccc(OC)c(OC)c2)n1 | -1% | 0% | -1% | ? | -1% | -5%
Cc1ccccc1Nc1c(-c2ccc(Cl)s2)nc2cccc(C)n12 | · | · | · | -2% | · | -35%
CCOc1ccc2nc(N3CCCC(C(=O)Nc4ccccc4CC)C3)sc2c1 (configuration not stated) | · | · | · | ? | · | 21%
O=C(O)/C=C\c1cn(-c2ccccc2)nc1-c1cc2ccccc2o1 | -1% | -2% | 3% | 13µM* | 8% | 11%
Cc1cc(C)c2c(N)c3cccc(C)c3nc2n1 | -24% | -36% | 11% | -13% | -10% | 18µM*
Cc1cccc(OC(=O)c2ccc3nccnc3c2)c1 | 12% | -5% | 18% | 15µM* | 1% | -12%
CC(C)C(=O)NNc1nc2ccccc2s1 | ? | ? | -2% | ? | 18µM* | ?
COc1ccc(-n2nc(C(=O)NCC(=O)N3CCN(c4ccccc4OC)CC3)c3ccccc3c2=O)cc1OC | 14% | 17% | · | 3.8µM* | -5% | ·
O=C(CS(=O)(=O)c1ccccc1)c1cc2ccccc2oc1=O | 1% | -1% | · | 1.5µM* | 5% | ·
